Results on 9 compounds are retold here after PubChem BioAssay AID2283131 (EPA ToxCast).

Inconclusive results are not listed. Calls of active or inactive are those of the source. The calls were made as follows: active = hit-call score of the fitted dose curve at least 0.9, where 1 is the maximum; inconclusive = response in the unintended direction; inactive = score below 0.9.

Chain of human Bruton's Tyrosine Kinase (BTK), BTK (gene 695) (Q06187 whole entry, looked up): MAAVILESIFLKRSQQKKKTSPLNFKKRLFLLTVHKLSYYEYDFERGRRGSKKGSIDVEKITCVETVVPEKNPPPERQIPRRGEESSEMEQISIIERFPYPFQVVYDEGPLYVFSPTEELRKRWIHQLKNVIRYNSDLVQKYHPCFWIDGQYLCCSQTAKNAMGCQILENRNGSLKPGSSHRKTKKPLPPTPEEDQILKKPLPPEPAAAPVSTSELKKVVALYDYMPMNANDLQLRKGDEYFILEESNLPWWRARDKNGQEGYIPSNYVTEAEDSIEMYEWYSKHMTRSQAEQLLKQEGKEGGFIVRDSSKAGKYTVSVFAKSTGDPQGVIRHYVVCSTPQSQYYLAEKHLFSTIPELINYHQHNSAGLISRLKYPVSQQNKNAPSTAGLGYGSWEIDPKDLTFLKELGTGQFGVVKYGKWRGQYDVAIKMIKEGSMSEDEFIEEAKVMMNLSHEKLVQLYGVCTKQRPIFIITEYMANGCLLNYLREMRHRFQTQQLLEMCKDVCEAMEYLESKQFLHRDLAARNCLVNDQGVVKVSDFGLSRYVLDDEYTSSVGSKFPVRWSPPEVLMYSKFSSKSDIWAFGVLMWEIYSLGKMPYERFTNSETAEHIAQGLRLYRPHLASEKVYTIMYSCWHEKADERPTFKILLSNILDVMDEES

In the experiment the target is human Bruton's Tyrosine Kinase (BTK), BTK (gene 695) (UniProt Q06187). Kind of experiment: NVS_ENZ_hBTK: NovaScreen (NVS) Enzymatic Assay for human Bruton's Tyrosine Kinase (BTK). The method, then:
NVS_ENZ_hBTK is a biochemical, single-readout assay that uses extracted gene-proteins in a cell-free assay. Measurements were taken 1 hour after chemical dosing in a 96-well plate.NVS_ENZ_hBTK is one of one assay component(s) measured or calculated from the NVS_ENZ_hBTK assay. It is designed to make measurements of enzyme activity, a form of enzyme reporter, as detected with fluorescence intensity signals by Fluorescence and electrophoretic mobility shift technology.Data from the assay component NVS_ENZ_hBTK was analyzed into 1 assay endpoint. This assay endpoint, NVS_ENZ_hBTK, was analyzed in the positive analysis fitting direction relative to DMSO as the negative control and baseline of activity. Using a type of enzyme reporter, loss-of-signal activity can be used to understand changes in the enzymatic activity as they relate to the gene BTK. Furthermore, this assay endpoint can be referred to as a primary readout, because this assay has produced multiple assay endpoints where this one serves a enzymatic activity function. To generalize the intended target to other relatable targets, this assay endpoint is annotated to the kinase intended target family, where the subfamily is non-receptor tyrosine kinase.
Binding assays used specific radioligands (tritiated, iodinated) with non-radioactive competitive displacement ligands in agonist or antagonist protocols (as indicated) and various reference compounds and inhibitors to titrate specific binding to receptors and transporters. Most enzyme assays (CYPs, kinases, phosphatases, proteases, HDACs) used recombinant protein and specific substrates (fluorescence mostly, some colorimetric and radioactive) and inhibitors, followed by a biochemical separation of substrate and product. All assays for the biochemical HTS were initially run in duplicate at a single concentration (10 uM for CYP450 assays and 25 uM for all others). […] Each assay was run with positive and negative controls, and concurrent controls on every plate. The follow-up (secondary) screen tested active chemical-pairs in concentration series, as well as a few additional assays not tested in the primary screen, some selected negative inactives, and several cases re-run in the concentration series for confirmatory purposes.
Turning to `CNC(=O)Oc1cccc2c1OC(C)(C)O2`, the compound was called inactive. Same read-out and setting: with `O=C(O)C(F)(F)C(F)(F)C(F)(F)C(F)(F)C(F)(F)C(F)(F)C(F)(F)F` the entry was “inactive”. Consider `O=S(=O)(O)C(F)(F)C(F)(F)C(F)(F)C(F)(F)C(F)(F)C(F)(F)C(F)(F)C(F)(F)F`, for which the AC50 was 17.4 µM (active). With `O=[N+]([O-])/N=C1\NCCN1Cc1ccc(Cl)nc1`, the result was inactive.

As to `S=C1NCCN1`, the result was inactive. Take `CCCOc1nn(C(=O)NS(=O)(=O)c2ccccc2C(=O)OC)c(=O)n1C`: the compound was classed as inactive. Same read-out and setting: with `Cc1ccccc1CO[C@@H]1C[C@@]2(C(C)C)CC[C@]1(C)O2` the entry was “inactive”; with `Fc1ccc(Oc2ccnc3cc(Cl)cc(Cl)c23)cc1`, “inactive”. In the case of `N#Cc1c(Cl)c(Cl)c(Cl)c(C#N)c1Cl`, the compound was called inactive.

As usually defined, the AC50 is the midpoint of the concentration-response curve, whichever way the signal moves.
